We go through 31 sequences from paper PMC11006913.

For assay [1], the target named is PRRX1 (Homo sapiens, UniProt P54821 80-166, F113S). Kind of assay: PBM; 200 nM protein, PBS. The conditions noted are these: dsDNA, one strand shown.
In assay [2] the target is PRRX1 (Homo sapiens, UniProt P54821 80-166). Kind of assay: PBM; 200 nM protein, PBS. Particulars: dsDNA, one strand shown.
Sequence of PRRX1 (Homo sapiens, UniProt P54821 80-166) (P54821 80-166): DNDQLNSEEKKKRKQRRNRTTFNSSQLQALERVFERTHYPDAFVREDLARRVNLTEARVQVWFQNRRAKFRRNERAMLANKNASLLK

Sequence of PRRX1 (Homo sapiens, UniProt P54821 80-166, F113S) (P54821 80-166 F113S): as the sequence (P54821 80-166) above, with F34S counted along it

Consider CCTGAGGC, for which the binding signal with PRRX1 [1] was 9.1 upbm affinity estimate (log intensity, higher = more binding, comparable within an allelic series); with PRRX1 [2], 9.44 upbm affinity estimate (log intensity, higher = more binding, comparable within an allelic series).
Turning to GGCCCTAC, the binding signal was 9.21 upbm affinity estimate (log intensity, higher = more binding, comparable within an allelic series) with PRRX1 [1] and 9.08 upbm affinity estimate (log intensity, higher = more binding, comparable within an allelic series) in the assay with PRRX1 [2].
On to GACTCTAA, for which the binding signal with PRRX1 [1] was 10.1 upbm affinity estimate (log intensity, higher = more binding, comparable within an allelic series); with PRRX1 [2] it was 11.1 upbm affinity estimate (log intensity, higher = more binding, comparable within an allelic series).
In the case of CCTACTTA, the binding signal is 10.1 upbm affinity estimate (log intensity, higher = more binding, comparable within an allelic series) in the assay with PRRX1 [1] and 11.6 upbm affinity estimate (log intensity, higher = more binding, comparable within an allelic series) with PRRX1 [2].
For the sequence GACGTTGC, the binding signal is 9.46 upbm affinity estimate (log intensity, higher = more binding, comparable within an allelic series) with PRRX1 [1] and 9.38 upbm affinity estimate (log intensity, higher = more binding, comparable within an allelic series) in the assay with PRRX1 [2].
As to CGGAGCGC, the binding signal with PRRX1 [1] is 9.18 upbm affinity estimate (log intensity, higher = more binding, comparable within an allelic series); with PRRX1 [2] it was 9.3 upbm affinity estimate (log intensity, higher = more binding, comparable within an allelic series).
For CGCTCCAC, the binding signal with PRRX1 [1] is 9.44 upbm affinity estimate (log intensity, higher = more binding, comparable within an allelic series); with PRRX1 [2] it was 9.3 upbm affinity estimate (log intensity, higher = more binding, comparable within an allelic series).
Regarding CCTGGAAC, the binding signal was 9.61 upbm affinity estimate (log intensity, higher = more binding, comparable within an allelic series) in the assay with PRRX1 [1] and 9.32 upbm affinity estimate (log intensity, higher = more binding, comparable within an allelic series) in the assay with PRRX1 [2].
For the sequence CCGGGGTC, the binding signal with PRRX1 [1] was 9.27 upbm affinity estimate (log intensity, higher = more binding, comparable within an allelic series); with PRRX1 [2], 9.54 upbm affinity estimate (log intensity, higher = more binding, comparable within an allelic series).
AGATATTA: the binding signal with PRRX1 [1] was 10.4 upbm affinity estimate (log intensity, higher = more binding, comparable within an allelic series); with PRRX1 [2], 12.2 upbm affinity estimate (log intensity, higher = more binding, comparable within an allelic series).
AGCTCGCA: the binding signal with PRRX1 [1] was 9.52 upbm affinity estimate (log intensity, higher = more binding, comparable within an allelic series); in the assay with PRRX1 [2], 9.05 upbm affinity estimate (log intensity, higher = more binding, comparable within an allelic series).
Turning to AATGAGGG, the binding signal with PRRX1 [1] was 9.96 upbm affinity estimate (log intensity, higher = more binding, comparable within an allelic series); in the assay with PRRX1 [2], 11.2 upbm affinity estimate (log intensity, higher = more binding, comparable within an allelic series).
Turning to GAACAGCC, the binding signal with PRRX1 [1] was 9.48 upbm affinity estimate (log intensity, higher = more binding, comparable within an allelic series); in the assay with PRRX1 [2] it was 9.53 upbm affinity estimate (log intensity, higher = more binding, comparable within an allelic series).
As for AGCACCCT, the binding signal is 9.32 upbm affinity estimate (log intensity, higher = more binding, comparable within an allelic series) with PRRX1 [1] and 9.38 upbm affinity estimate (log intensity, higher = more binding, comparable within an allelic series) in the assay with PRRX1 [2].
GCGCCAGA: the binding signal with PRRX1 [1] was 9.32 upbm affinity estimate (log intensity, higher = more binding, comparable within an allelic series); in the assay with PRRX1 [2], 9.56 upbm affinity estimate (log intensity, higher = more binding, comparable within an allelic series).
With CAATTCCC, the binding signal was 9.81 upbm affinity estimate (log intensity, higher = more binding, comparable within an allelic series) with PRRX1 [1] and 11.3 upbm affinity estimate (log intensity, higher = more binding, comparable within an allelic series) in the assay with PRRX1 [2].
In the case of CTTCATTA, the binding signal with PRRX1 [1] was 10.5 upbm affinity estimate (log intensity, higher = more binding, comparable within an allelic series); with PRRX1 [2], 12.8 upbm affinity estimate (log intensity, higher = more binding, comparable within an allelic series).
Take CCCAACGC: the binding signal with PRRX1 [1] is 9.62 upbm affinity estimate (log intensity, higher = more binding, comparable within an allelic series); with PRRX1 [2] it was 9.3 upbm affinity estimate (log intensity, higher = more binding, comparable within an allelic series).
For CCAACACC, the binding signal with PRRX1 [1] is 9.31 upbm affinity estimate (log intensity, higher = more binding, comparable within an allelic series); with PRRX1 [2] it was 8.85 upbm affinity estimate (log intensity, higher = more binding, comparable within an allelic series).
Turning to CCAAGACG, the binding signal in the assay with PRRX1 [1] is 9.45 upbm affinity estimate (log intensity, higher = more binding, comparable within an allelic series); with PRRX1 [2] it was 9.18 upbm affinity estimate (log intensity, higher = more binding, comparable within an allelic series).
Take CCCGTACG: the binding signal was 9.21 upbm affinity estimate (log intensity, higher = more binding, comparable within an allelic series) with PRRX1 [1] and 9.33 upbm affinity estimate (log intensity, higher = more binding, comparable within an allelic series) with PRRX1 [2].
CCAGAGTC: the binding signal in the assay with PRRX1 [1] was 9.5 upbm affinity estimate (log intensity, higher = more binding, comparable within an allelic series); with PRRX1 [2], 9.46 upbm affinity estimate (log intensity, higher = more binding, comparable within an allelic series).
On to GTGTTAAC, for which the binding signal was 10.1 upbm affinity estimate (log intensity, higher = more binding, comparable within an allelic series) with PRRX1 [1] and 11.8 upbm affinity estimate (log intensity, higher = more binding, comparable within an allelic series) with PRRX1 [2].
Take AGGAGAGC: the binding signal is 9.35 upbm affinity estimate (log intensity, higher = more binding, comparable within an allelic series) in the assay with PRRX1 [1] and 9.36 upbm affinity estimate (log intensity, higher = more binding, comparable within an allelic series) in the assay with PRRX1 [2].
Take CGTCTGGA: the binding signal in the assay with PRRX1 [1] was 9.4 upbm affinity estimate (log intensity, higher = more binding, comparable within an allelic series); with PRRX1 [2] it was 9.19 upbm affinity estimate (log intensity, higher = more binding, comparable within an allelic series).
Take AATTCAGG: the binding signal with PRRX1 [1] was 9.89 upbm affinity estimate (log intensity, higher = more binding, comparable within an allelic series); with PRRX1 [2] it was 11.3 upbm affinity estimate (log intensity, higher = more binding, comparable within an allelic series).
For the sequence ATTACAAC, the binding signal was 10.3 upbm affinity estimate (log intensity, higher = more binding, comparable within an allelic series) in the assay with PRRX1 [1] and 12.1 upbm affinity estimate (log intensity, higher = more binding, comparable within an allelic series) in the assay with PRRX1 [2].
As to CCCCAATA, the binding signal is 9.73 upbm affinity estimate (log intensity, higher = more binding, comparable within an allelic series) with PRRX1 [1] and 11 upbm affinity estimate (log intensity, higher = more binding, comparable within an allelic series) with PRRX1 [2].
ATTTTTAA: the binding signal is 10.4 upbm affinity estimate (log intensity, higher = more binding, comparable within an allelic series) with PRRX1 [1] and 12 upbm affinity estimate (log intensity, higher = more binding, comparable within an allelic series) with PRRX1 [2].
As to CCCAGGGA, the binding signal with PRRX1 [1] is 9.4 upbm affinity estimate (log intensity, higher = more binding, comparable within an allelic series); with PRRX1 [2] it was 9.28 upbm affinity estimate (log intensity, higher = more binding, comparable within an allelic series).
Regarding ATCATCAC, the binding signal was 10.1 upbm affinity estimate (log intensity, higher = more binding, comparable within an allelic series) with PRRX1 [1] and 11.5 upbm affinity estimate (log intensity, higher = more binding, comparable within an allelic series) in the assay with PRRX1 [2].
